M1 ag parental: counter-screen for M1 agonists: effect in parental CHO-K1 cells; Fluo-8 calcium fluorescence; scaled to maximal ATP response, vehicle zero; activation, % at 3 µM; 0.48% of 360,000 active; in the data active = activation above about 15%;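 also: untransfected CHO-K1 host cells lacking M1 receptor as counterscreen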
CHO-K1 Ca PAM: nonselective calcium activators in parental CHO-K1 cells, primary screen, counter-screen for M1 PAM project, cell-based, Fluo-8 calcium fluorescence, full deck, 1536-well | ATP EC20; 0% at ATP EC20, 100% at ATP max | activation, % at 3 µM | AID 602247, 2012 | 0.02% of 360,000 active;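 active = activation above the run cutoff, the mean activation of all test compounds plus 3 SD, cut at about 40% in these data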;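 also: peak over basal fluorescence ratio in a 140 s read after ATP addition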
CHRM1 PAM: human M1 muscarinic receptor positive allosteric modulators, primary screen, CHO-K1 cells, Fluo-8 calcium fluorescence, 1536-well; CHO-K1 hM1, ACh EC20; 0% = ACh EC20, 100% = maximal ACh; AID 588819, 2011; activation, % at 3 µM; Muscarinic acetylcholine receptor M1 (Homo sapiens), P11229; 0.088% of 360,000 active; in the data active = activation above about 19%, passing the limit was not always enough
Target sequence (P11229 whole entry, looked up): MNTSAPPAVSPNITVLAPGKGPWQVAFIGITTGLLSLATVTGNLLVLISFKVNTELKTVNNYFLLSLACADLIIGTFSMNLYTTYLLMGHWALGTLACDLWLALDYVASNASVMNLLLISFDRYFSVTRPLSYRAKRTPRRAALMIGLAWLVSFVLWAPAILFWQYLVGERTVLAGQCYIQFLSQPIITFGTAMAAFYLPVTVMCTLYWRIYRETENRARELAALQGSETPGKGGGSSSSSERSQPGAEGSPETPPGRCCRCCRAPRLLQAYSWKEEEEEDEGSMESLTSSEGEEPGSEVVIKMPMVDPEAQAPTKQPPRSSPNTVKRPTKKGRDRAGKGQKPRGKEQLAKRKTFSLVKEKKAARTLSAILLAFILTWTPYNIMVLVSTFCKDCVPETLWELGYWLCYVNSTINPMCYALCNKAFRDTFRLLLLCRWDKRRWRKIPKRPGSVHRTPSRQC
M1 ag: human M1 muscarinic receptor agonists, primary screen, Fluo-8 calcium fluorescence, CHO-K1 cells, HTS; CHO-K1 hM1, agonist mode; 0% DMSO, 100% acetylcholine EC100; AID 588814, 2011; Muscarinic acetylcholine receptor M1 (Homo sapiens), P11229; activation, % at 3 µM; 0.33% of 360,000 active;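 active = activation above the run's mean compound activation plus 3 SD, cut at about 16% in these data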;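 also: peak over basal fluorescence ratio within a 140 s kinetic read after compound addition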
CHRM1 antagonist: human M1 muscarinic receptor antagonists, primary screen, CHO-K1 cells, Fluo-8 calcium fluorescence, 1536-well. CHO-K1 hM1, ACh EC80 antagonist. inhibition, % at 3 µM. 1.3% of 360,000 active;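 active = percent inhibition above its own plate's cutoff, namely the mean of that plate's compound wells plus 3 SD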;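 also: peak over basal fluorescence ratio during 140 s after agonist addition; 0% = ACh EC80 plus DMSO and 100% = DMSO alone without agonist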
CHO-K1 Ca antag: counter-screen for M1 antagonists: effect in parental CHO-K1 cells | ATP-induced calcium, Fluo-8 fluorescence | inhibition, % at 3 µM | 0.6% of 360,000 active | AID 602250;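 active = inhibition above a per-plate cutoff, the plate's mean sample inhibition plus 3 SD, cut at about 24% in these data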;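 also: 0% = DMSO plus EC80 ATP and 100% = DMSO alone without ATP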
The depositor's hits bear a star; . = no result given. An excerpt weighted towards active compounds, which were near 2.3% of everything screened.

SMILES	M1 ag parental	CHO-K1 Ca PAM	CHRM1 PAM	M1 ag	CHRM1 antagonist	CHO-K1 Ca antag
COc1ccc(CN(C(=O)c2ccc(C)cc2)C2CCS(=O)(=O)C2)cc1 (stereo not given)	0.9	13.3	6.0	-0.5	-6.0	-5.3
O=C(Nc1ncc(S(=O)(=O)c2ccc([N+](=O)[O-])cc2)s1)c1ccccc1F	2.7	13.1	-17.2	29.9*	31.7*	-6.8
COc1cccc(CN2CCN(C(=O)c3ccco3)CC2)c1	0.1	24.4	3.4	-5.6	-16.7	-9.5
Cc1ccc(-c2csc(N(CCCN3CCOCC3)C(=O)c3ccco3)n2)cc1	4.5	1.2	-14.5	-7.5	14.9	-14.7
COc1ccc(N2CCN(CCCn3ccc(NC(=O)OCc4ccccc4)nc3=O)CC2)cc1	0.4	9.3	-15.3	-11.2	6.5	-6.8
CSCCC(NS(=O)(=O)c1ccc2c(c1)OCCO2)C(=O)N(C)Cc1ccc(F)cc1 (stereo not given)	8.6	4.6	-7.1	-0.8	16.5	0.2
CN(C)c1ccc(NC(=O)c2cccc(C(=O)Nc3ccc(N(C)C)cc3)n2)cc1	1.3	-12.5	-1.1	-6.2	-3.3	27.5*
COc1ccc(C(=O)c2ccccc2O)c(O)c1	0.3	-4.3	-6.1	-6.6	-13.4	24.3*
CCCC(C)c1nnc(NC(=O)C2CCCO2)s1 (stereo not given)	0.7	6.3	-26.7	-11.5	55.1*	-14.2
CCc1nnc(SCC(=O)NC2CCCC2)nc1CC	-0.2	-6.0	8.9	-1.4	7.1	32.7*
CCOC(=O)CSc1ccc(C(=O)NCCN2CCOCC2)cc1[N+](=O)[O-]	7.3	18.3	-24.4	-5.8	46.5*	-3.6
COCCCNc1ncnc2sc3c(c12)CCC(C)C3 (stereo not given)	-0.1	-5.2	-0.5	-4.4	3.4	29.7*
CC1CN2C(c3ccc([N+](=O)[O-])cc3)=CSC2=N1 (stereo not given)	0.2	13.4	4.7	-8.9	-19.6	-2.8
COC(=O)c1ccc(C23CC4(C2)[C@H](CN(C)[C@@H]4c2ccccc2)C3c2ccc(Cl)nc2)cc1 (stereo not given in full)	4.7	11.3	-34.9	-7.1	69.9*	6.5
COc1ccccc1C1(O)C(=O)Nc2ccc(C)cc21 (stereo not given)	0.2	-2.8	3.8	-1.4	4.9	8.7
CSc1nc(SCCN(C)C)c2c3c(sc2n1)COC(C)(C)C3	0.4	10.1	-25.1	50.8*	11.3	-14.9
OC1c2cc(Br)ccc2N=C2CCCCCN21 (stereo not given)	-0.1	-10.6	-33.4	-4.5	78.5*	14.4
CCN(CC)CCSc1nnc2c3cc(F)ccc3n(Cc3ccccc3)c2n1	0.2	-0.5	-20.7	-10.9	13.9	-4.9
CCCCCNCC(=O)Nc1cccc(C(=O)Nc2cccc(C(F)(F)F)c2)c1	24.4*	-7.9	2.9	9.3	13.8	7.1
CC(C)Nc1ncnc2c1ncn2[C@H]1CN(C2CCCC2)C[C@@H](CO)O1	0.4	20.0	5.7	-4.0	-12.1	-17.1
COc1cccc(CC2(CO)CCN(Cc3cnc(N4CCOCC4)s3)CC2)c1	0.5	-0.5	1.8	-5.3	-0.2	-5.8
CC(OC(=O)C1CCN(S(=O)(=O)c2ccc(C(C)(C)C)cc2)CC1)C(=O)N(C)C1CCCCC1 (stereo not given)	0.8	5.9	8.4	-1.1	-9.8	-16.1
CC(OC(=O)CNS(=O)(=O)c1ccc(C#N)cc1)C(=O)Nc1cccc(C#N)c1 (stereo not given)	3.3	9.0	7.3	-3.7	-8.2	-8.8
CCCOC(=O)c1ccc(OCC(O)Cn2c(C)nc3ccccc32)cc1 (stereo not given)	12.4	-0.4	-18.5	3.2	40.2*	21.4
COc1ccc(C2=NN(c3ccccc3)C(c3cn(CCC(=O)O)nc3-c3ccccc3)C2)cc1 (stereo not given)	3.4	26.8	13.4	-2.5	-18.2	-19.1
SMILES	M1 ag parental	CHO-K1 Ca PAM	CHRM1 PAM	M1 ag	CHRM1 antagonist	CHO-K1 Ca antag
OCCN(CCO)CC(O)CN1c2ccccc2Sc2ccccc21 (stereo not given)	0.9	-3.1	-7.1	-7.3	9.2	4.9
COc1ccc(-c2nnc(SCC(=O)NCC3CCCO3)o2)cc1 (stereo not given)	-0.1	-2.4	5.3	-3.2	-3.7	-1.6
CC(NC(=O)C1CCN(S(=O)(=O)c2cc([N+](=O)[O-])ccc2Cl)CC1)c1ccccc1 (stereo not given)	1.8	20.9	2.7	-4.4	3.3	4.9
CN(C)c1ccc(/C=C/C(=O)c2c(O)c3ccccc3oc2=O)cc1	31.8*	9.0	-12.2	29.6*	12.4	3.4
CCc1nc2ccc(C(=O)Nc3ccc(OC)c(OC)c3)cn2c1N(CCC(C)C)CCN(C)C	0.4	11.2	-3.1	18.2*	-4.6	-8.0
O=C(c1n[nH]c2ccccc12)N1CCN(c2ccc(F)cc2)CC1	1.5	6.5	3.5	-3.0	-3.5	-5.1
O=C1CC(O)(C(F)F)Oc2ccc3ccccc3c21 (stereo not given)	0.1	10.0	-0.6	-4.2	4.8	-0.1
O=C(C[n+]1cc(-c2ccc(Cl)c(Cl)c2)n2c1CCC2)N1c2ccccc2Sc2ccccc21	0.5	26.5	-26.6	-7.5	99.6*	-3.5
Cc1ccc(CNC(=O)c2ccc(Cl)cc2[N+](=O)[O-])cc1	-0.2	-8.4	-9.9	-4.0	13.3	26.4*
O=C(COC(=O)CCc1nc2ccccc2c(=O)[nH]1)Nc1ccccc1OC(F)F	-0.1	2.9	23.9*	5.0	-14.7	8.6
Cc1ccc(NC(=O)COc2cccc(C)c2C)cc1S(=O)(=O)N1CCCCCC1	2.3	-0.7	-7.5	-2.3	15.1	8.3
CC(C)CCN1CCN(CCCn2cccn2)CC1CCO (stereo not given)	-0.7	-1.5	4.7	-9.6	-4.3	13.0
CCOC(=O)c1c(NC(=O)CN2C(=O)NC(C)(c3ccc(OC(F)F)cc3)C2=O)sc(C)c1C (stereo not given)	9.2	30.2	12.5	18.1*	13.8	6.0
COc1ccc(C(=O)N2CCN(c3cccc(C)c3C)CC2)cc1S(=O)(=O)NC1CC1	1.7	1.7	4.1	-1.7	-0.1	-7.0
Cc1cc(C)n(CC(=O)c2cccc([N+](=O)[O-])c2)n1	17.3*	9.2	9.1	-6.2	-10.5	0.1
CN1CCN(c2nnc(-c3ccccc3)c(-c3ccccc3)n2)CC1	0.1	-12.9	-20.2	-8.7	38.7*	5.7
O=C(c1cc([N+](=O)[O-])ccc1N1CCOCC1)N1CCN(S(=O)(=O)c2ccc(F)cc2)CC1	0.3	-23.0	-9.1	-2.2	27.9*	3.7
COc1cccc(N(CC(=O)NC2CCCCC2)C(=O)CCCC(=O)Nc2ccccn2)c1	0.2	6.7	4.8	-6.2	-2.1	-7.3
CN(C)CCNC(=O)c1cccc(S(=O)(=O)Nc2ccc(F)cc2)c1	0.5	-7.3	1.0	-9.7	6.2	10.5

Assay outcomes deposited in PubChem BioAssay by The Scripps Research Institute Molecular Screening Center.
